Our source for the growth inhibition values is PubChem BioAssay (NCI).

Structures are written as SMILES. Compounds without any hit were thinned out: in the full panel of roughly 79,000, 15% have a hit. Unmarked numbers belong to inactive results. Active and inactive are the calls of the source. No stated cut-off is given here; in the data, active means growth inhibition above about 70%; inactive means the rest.

A short description of assay [1]: NCI Yeast Anticancer Drug Screen. Data for the rad50 strain (AID 155).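 Further: 0% = growth of vehicle-only cultures of the same strain.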 To be noted: S. cerevisiae rad50 strain growth inhibition, active compounds read high. Summed up:
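Compounds were tested on a yeast strain with an engineered DNA damage repair alteration; the reported value is growth inhibition normalised to vehicle treatment.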

Assay [2] in a line: NCI Yeast Anticancer Drug Screen. Data for the mec2-1 strain (AID 157). Conditions: S. cerevisiae mec2-1 strain, active compounds read high. In short, it runs like this: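 Test agents were screened against the mec2-1 yeast strain, with defined DNA repair or cell cycle alteration. Growth was scored as inhibition against vehicle-only controls.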
A short description of assay [3]: NCI Yeast Anticancer Drug Screen. Data for the sgs1 mgt1 strain (AID 161).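 Further: 0% = growth of cultures given vehicle only.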 To be noted: S. cerevisiae sgs1 mgt1 strain, active compounds read high. Summed up: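 Inhibition of yeast growth, normalised to vehicle-treated controls, is reported for a strain bearing genetic alterations in DNA damage repair.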
A short description of assay [4]: NCI Yeast Anticancer Drug Screen. Data for the cln2 rad14 strain (AID 165).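 Further: 0% = growth equal to vehicle treated cultures.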 Conditions: S. cerevisiae cln2 rad14 strain, active compounds read high. Summed up: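 Growth of compound-exposed yeast (cln2 rad14 genotype) measured and expressed as inhibition relative to vehicle.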
The nature of assay [5]: NCI Yeast Anticancer Drug Screen. Data for the mlh1 rad18 strain (AID 175). Conditions: S. cerevisiae mlh1 rad18 strain growth inhibition, active compounds read high. Summed up:
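In this whole-cell yeast screen, a strain with altered DNA damage repair is challenged with compound, and its growth is measured against matched vehicle-treated controls.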

The nature of assay [6]: NCI Yeast Anticancer Drug Screen. Data for the bub3 strain (AID 167). Conditions: S. cerevisiae bub3 mutant strain, active compounds read high. In short, it runs like this:
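Growth of a checkpoint-deficient yeast mutant is measured after compound exposure. Values represent inhibition relative to vehicle.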

Setting [7] is: at 5.0 µM (retest, dose inferred, filed as 0.5).
The mark [8] stands for this setting: at 50.0 µM (retest, dose inferred, filed as 5.0).

Consider `CS(=O)(=O)C(c1nc2nnc(NC(=O)Nc3ccc(Cl)cc3)n2[nH]c1=O)c1nc2nnc(NC(=O)Nc3ccc(Cl)cc3)n2[nH]c1=O`, for which the growth inhibition in assay [1] (setting [7]) was -14%; in assay [1] (setting [8]), 11%; in assay [1] (at 50.0 µM) it was 32.2%; in assay [2] (setting [7]) it was -20%; in assay [2] (setting [8]) it was 23%; in assay [2] (at 50.0 µM), 74.5% (active). Besides, the growth inhibition in assay [3] (setting [7]) was 1%; in assay [3] (setting [8]), -7%; in assay [3] (at 50.0 µM) it was 24.6%; in assay [4] (setting [7]), -36%; in assay [4] (setting [8]), 3%; in assay [4] (at 50.0 µM) it was 30.6%. Further, the growth inhibition was -19% in assay [5] (setting [7]), 32% in assay [5] (setting [8]) and 62.5% in assay [5] (at 50.0 µM).
As to `CCOc1c(N=Nc2ccc(Cl)cc2)c(-c2ccccc2)nn1C(N)=S`, the growth inhibition in assay [1] (setting [7]) was 3%; in assay [1] (setting [8]), 90% (active); in assay [1] (at 50.0 µM) it was 93.4% (active); in assay [2] (setting [7]), -11%; in assay [2] (setting [8]), 89% (active); in assay [2] (at 50.0 µM), 94.7% (active). For the same compound, the growth inhibition in assay [3] (setting [7]) was 18%; in assay [3] (setting [8]) it was 92% (active); in assay [3] (at 50.0 µM), 93.9% (active); in assay [4] (setting [7]), -13%; in assay [4] (setting [8]), 87% (active); in assay [4] (at 50.0 µM), 93.3% (active). Besides, the growth inhibition in assay [6] (setting [7]) was 1%; in assay [6] (setting [8]) it was 92% (active); in assay [6] (at 50.0 µM), 92.4% (active); in assay [5] (setting [7]) it was 0%; in assay [5] (setting [8]) it was 90% (active); in assay [5] (at 50.0 µM), 93.1% (active).
Regarding `CCOC(=O)C1=C(C)NC2=C(C(=O)N(c3ccccc3)C2c2ccccc2)C1c1ccccc1` (stereo not given), the growth inhibition in assay [1] (setting [7]) is 5%; in assay [1] (setting [8]) it was 5%; in assay [1] (at 50.0 µM), 72.5% (active); in assay [2] (setting [7]), 9%; in assay [2] (setting [8]), 9%; in assay [2] (at 50.0 µM), 56.4%. Also, the growth inhibition is 3% in assay [3] (setting [7]); 3% in assay [3] (setting [8]); 63.1% in assay [3] (at 50.0 µM); -11% in assay [4] (setting [7]); -11% in assay [4] (setting [8]); 65.6% in assay [4] (at 50.0 µM). The growth inhibition in assay [6] (setting [7]) was -7%; in assay [6] (setting [8]) it was -7%; in assay [6] (at 50.0 µM) it was 49.2%; in assay [5] (setting [7]), 8%; in assay [5] (setting [8]) it was 8%; in assay [5] (at 50.0 µM) it was 54.1%.
With `O=c1c2cc3ccccc3cc2c(=O)n2n1CC=CC2`, the growth inhibition in assay [1] (setting [7]) was 8%; in assay [1] (setting [8]) it was 39%; in assay [1] (at 50.0 µM), 74.2% (active); in assay [2] (setting [7]), -1%; in assay [2] (setting [8]), 6%; in assay [2] (at 50.0 µM), 15.9%. Also, the growth inhibition in assay [3] (setting [7]) was 9%; in assay [3] (setting [8]), 18%; in assay [3] (at 50.0 µM), 22%; in assay [4] (setting [7]), 4%; in assay [4] (setting [8]), 10%; in assay [4] (at 50.0 µM), 26.8%. For the same compound, the growth inhibition in assay [5] (setting [7]) is 25%; in assay [5] (setting [8]), 46%; in assay [5] (at 50.0 µM) it was 10.8%.
For `Oc1ccc2c(ccc3ccccc32)c1`, the growth inhibition in assay [1] (setting [7]) was 1%; in assay [1] (setting [8]), 98% (active); in assay [1] (at 50.0 µM), 97.5% (active); in assay [2] (setting [7]), -4%; in assay [2] (setting [8]), 100% (active); in assay [2] (at 50.0 µM), 97.3% (active). For the same compound, the growth inhibition in assay [3] (setting [7]) was 0%; in assay [3] (setting [8]), 91% (active); in assay [3] (at 50.0 µM), 99.4% (active); in assay [4] (setting [7]), -3%; in assay [4] (setting [8]) it was 99% (active); in assay [4] (at 50.0 µM), 99% (active). The growth inhibition in assay [6] (setting [7]) was 4%; in assay [6] (setting [8]), 88% (active); in assay [6] (at 50.0 µM), 99% (active); in assay [5] (setting [7]) it was -1%; in assay [5] (setting [8]), 99% (active); in assay [5] (at 50.0 µM), 99.2% (active).
In the case of `COc1cccc(C2CC(C)(O)Oc3cc4c(cc32)OCO4)c1` (stereo not given), the growth inhibition in assay [1] (setting [7]) was 4%; in assay [1] (setting [8]), 36%; in assay [1] (at 50.0 µM), 33.8%; in assay [2] (setting [7]), 5%; in assay [2] (setting [8]), 16%; in assay [2] (at 50.0 µM), 50.7%. The growth inhibition in assay [3] (setting [7]) is -12%; in assay [3] (setting [8]) it was 9%; in assay [3] (at 50.0 µM) it was 29.4%; in assay [4] (setting [7]), 8%; in assay [4] (setting [8]), 44%; in assay [4] (at 50.0 µM), 54.6%. Also, the growth inhibition in assay [6] (setting [7]) was 2%; in assay [6] (setting [8]) it was 57%; in assay [6] (at 50.0 µM), 46.4%; in assay [5] (setting [7]), -14%; in assay [5] (setting [8]), 38%; in assay [5] (at 50.0 µM), 53%.
Regarding `N#CC(C#N)=C1C(Br)=CCc2ccccc21`, the growth inhibition in assay [1] (setting [7]) is 100% (active); in assay [1] (setting [8]) it was 99% (active); in assay [1] (at 50.0 µM), 99.2% (active); in assay [2] (setting [7]), 100% (active); in assay [2] (setting [8]) it was 100% (active); in assay [2] (at 50.0 µM), 99.3% (active). The growth inhibition in assay [3] (setting [7]) is 100% (active); in assay [3] (setting [8]), 99% (active); in assay [3] (at 50.0 µM), 99.2% (active); in assay [4] (setting [7]), 100% (active); in assay [4] (setting [8]) it was 99% (active); in assay [4] (at 50.0 µM), 97.5% (active). In addition, the growth inhibition in assay [6] (setting [7]) is 100% (active); in assay [6] (setting [8]), 99% (active); in assay [6] (at 50.0 µM), 99.2% (active); in assay [5] (setting [7]) it was 100% (active); in assay [5] (setting [8]) it was 99% (active); in assay [5] (at 50.0 µM) it was 99.2% (active).
`CC(=O)OC1=C(CC(C)C)C(=O)c2ccccc2C1=O`: the growth inhibition was 7% in assay [1] (setting [7]); 67% in assay [1] (setting [8]); 69.2% in assay [1] (at 50.0 µM); 8% in assay [2] (setting [7]); 70% (active) in assay [2] (setting [8]); 59.2% in assay [2] (at 50.0 µM). Also, the growth inhibition in assay [4] (setting [7]) was 1%; in assay [4] (setting [8]), 55%; in assay [4] (at 50.0 µM) it was 51%; in assay [6] (setting [7]), 6%; in assay [6] (setting [8]), 78% (active); in assay [6] (at 50.0 µM) it was 56.6%. Besides, the growth inhibition in assay [5] (setting [7]) was 20%; in assay [5] (setting [8]), 85% (active); in assay [5] (at 50.0 µM) it was 73.5% (active).
`CCCCCCCCCCCCNC(=O)OCC(C)O` (stereo not given) (tested in a mixture with another compound): the growth inhibition in assay [1] (setting [7]) is 95% (active); in assay [1] (setting [8]), 97% (active); in assay [1] (at 50.0 µM), 98.2% (active); in assay [2] (setting [7]) it was 76% (active); in assay [2] (setting [8]), 93% (active); in assay [2] (at 50.0 µM) it was 96.6% (active). Moreover, the growth inhibition in assay [3] (setting [7]) was 96% (active); in assay [3] (setting [8]) it was 98% (active); in assay [3] (at 50.0 µM), 98.9% (active); in assay [4] (setting [7]), 81% (active); in assay [4] (setting [8]) it was 88% (active); in assay [4] (at 50.0 µM) it was 97.9% (active). The values for the growth inhibition in assay [5] (setting [7]), in assay [5] (setting [8]) and in assay [5] (at 50.0 µM) were 93% (active), 91% (active) and 98.5% (active), respectively.
As for `CN(Nc1ccc(Cl)cc1)c1ccc(Cl)cc1`, the growth inhibition in assay [1] (setting [7]) is 1%; in assay [1] (setting [8]), 95% (active); in assay [1] (at 50.0 µM), 73.2% (active); in assay [2] (setting [7]), 12%; in assay [2] (setting [8]) it was 98% (active); in assay [2] (at 50.0 µM), 64%. The growth inhibition in assay [3] (setting [7]) is 0%; in assay [3] (setting [8]) it was 97% (active); in assay [3] (at 50.0 µM) it was 79.2% (active); in assay [4] (setting [7]), 5%; in assay [4] (setting [8]), 95% (active); in assay [4] (at 50.0 µM), 53.1%. Moreover, the results for the growth inhibition in assay [5] (setting [7]), in assay [5] (setting [8]) and in assay [5] (at 50.0 µM) were -9%, 96% (active) and 75.3% (active), respectively.
